PubChem BioAssay
Results filed as inconclusive are left out. The source made the active and inactive calls. The limit is not given here; nearly all actives have AC50 up to about 37 µM.

Assay: viability loss in pontine glioma line – cell-based, SU-DIPG-XIII, MIPE4.0, CellTiter-Glo, qHTS, dose response (AID 1347061);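 also: cells exposed to compound for 48 hours before readout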
Conditions: CellTiter-Glo ATP luminescence

| SMILES | outcome | AC50 |
| --- | --- | --- |
| CN(N=O)C(=O)N[C@H]1C(O)OC(CO)[C@@H](O)[C@@H]1O (stereo not given in full) | inactive |  |
| O=C(O)c1cc(O)c2c(c1)C(=O)c1cccc(O)c1C2=O | inactive |  |
| Cc1nc2c([nH]1)CCN(C(=O)c1ccc(NC(=O)c3ccccc3-c3ccccc3)cc1)c1ccccc1-2 | inactive |  |
| C=C1/C(=C\C=C2/CCC[C@]3(C)[C@@H]([C@H](C)/C=C/[C@H](C)C(C)C)CC[C@@H]23)C[C@@H](O)C[C@@H]1O |  | 8.33 µM (active) |
| CCC(CC)[C@H](NC(C)=O)[C@@H]1[C@H](O)[C@@H](C(=O)O)C[C@H]1N=C(N)N | inactive |  |
| CN(C)c1nc(Cc2ccc(NC(=O)c3ccc(C(F)(F)F)cc3)cc2)nc(N(C)C)c1CC(=O)O | inactive |  |
| Nc1ccn([C@H]2CS[C@@H](CO)O2)c(=O)n1 | inactive |  |
| C1=C/COCc2cc(ccc2OCCN2CCCC2)Nc2nccc(n2)-c2cccc(c2)OCC/1 |  | 14.8 µM (active) |
| COc1ccc(CC2SC(=O)NC2=O)cc1C(=O)NCc1ccc(C(F)(F)F)cc1 (stereo not given) | inactive |  |
| Cc1cc(-c2nnc3n2CCCCC3)c(C)n1-c1ccccc1 | inactive |  |
| CN1[C@@H]2CC(OC(=O)[C@@H](CO)c3ccccc3)C[C@H]1[C@H]1O[C@H]12 (stereo not given in full) | inactive |  |
| CC(C)C(=O)Oc1ccc(CO)cc1[C@H](CCN(C(C)C)C(C)C)c1ccccc1 | inactive |  |
| C/C(=C\C(=O)Nc1ccccc1C(=O)O)c1ccc2ccccc2c1 | inactive |  |
| CCC[C@H]1C[C@H](C(=O)N[C@@H]([C@@H]2O[C@@H](SC)[C@@H](O)[C@@H](O)[C@H]2O)[C@H](C)Cl)N(C)C1 | inactive |  |
| CC[C@H]1OC(=O)[C@H](C)[C@@H](O[C@H]2C[C@@](C)(OC)[C@@H](O)[C@H](C)O2)[C@H](C)[C@@H](O[C@@H]2O[C@@H](C)C[C@H](N(C)C)[C@H]2O)[C@](C)(O)C[C@@H](C)C(=O)[C@H](C)[C@@H](O)[C@]1(C)O | inactive |  |
| Nc1n[nH]c2nnc(-c3c(-c4ccccc4)nn4ccccc34)cc12 |  | 20.9 µM (active) |
| O=C(O)C1=NC(C(=O)O)CC(/C=C/N2c3cc(O)c(OC4OC(CO)C(O)C(O)C4O)cc3CC2C(=O)O)=C1 (stereo not given) | inactive |  |
| CN[C@H]1[C@H](O[C@@H]2[C@H](O[C@@H]3[C@@H](O)[C@@H](O)[C@@H](N=C(N)N)[C@@H](O)[C@H]3N=C(N)N)O[C@H](C)[C@@]2(O)C=O)O[C@@H](CO)[C@@H](O)[C@H]1O | inactive |  |
| CCCCCNC(=O)N1CCC(CN(Cc2ccc(Cl)cc2)Cc2ccc([N+](=O)[O-])s2)C1 (stereo not given) | inactive |  |
| CNc1ccc(C(=O)Oc2cc(ON[N+](=O)N(C)C)c([N+](=O)[O-])cc2C#N)cc1 | inactive |  |

| SMILES | outcome | AC50 |
| --- | --- | --- |
| CC(C)(C)OC(=O)N[C@H]1CCCCC/C=C\[C@@H]2C[C@@]2(C(=O)NS(=O)(=O)C2CC2)NC(=O)[C@@H]2C[C@@H](OC(=O)N3Cc4cccc(F)c4C3)CN2C1=O | inactive |  |
| CC(=O)N1CCN(c2ccc(OCc3nn(C)c(C)c3-c3cccc4c(CCCOc5cccc6ccccc56)c(C(=O)O)n(Cc5cccnc5)c34)cc2)CC1 |  | 9.35 µM (active) |
| O=C(NNC(=O)c1ccc(CNS(=O)(=O)c2ccc(F)c(Cl)c2)cc1)c1ccccc1 | inactive |  |
| CC1COC2(CCN(c3nc(=O)c4cc(C(F)(F)F)cc([N+](=O)[O-])c4s3)CC2)O1 (stereo not given) | inactive |  |
| Cc1nnc(C(C)C)n1C1C[C@H]2CC[C@@H](C1)N2CC[C@H](NC(=O)C1CCC(F)(F)CC1)c1ccccc1 (stereo not given in full) | inactive |  |
| C=C1C[C@@]2(O)O[C@@]3(C[C@H]2C(C)C)[C@@H](C)CC[C@@H]13 | inactive |  |
| CCCCCCCCCCCCCC(=O)N[C@H](CO)[C@H](O)c1ccc([N+](=O)[O-])cc1 | inactive |  |
| C[C@H](NCc1ccc2c(c1)nc(NC(=O)c1ccc(-c3cn[nH]c3)s1)n2CCc1ccccc1)C(C)(C)C |  | 2.96 µM (active) |
| C[C@H](NCc1ccc(OCc2cccc(F)c2)cc1)C(N)=O |  | 18.7 µM (active) |
| CO/N=C(/C(=O)N[C@@H]1C(=O)N2C(C(=O)O)=C(Cn3ccc(=N)n3CCO)CS[C@H]12)c1csc(N)n1 | inactive |  |
| C[C@]12CC[C@H](O)CC1=CCC1C2CC[C@]2(C)C(n3cnc4ccccc43)=CCC12 (stereo not given in full) | inactive |  |
| c1nc2nc(Nc3ccc(N4CCOCC4)cc3)nc(NC3CCCCC3)c2[nH]1 |  | 9.35 µM (active) |
| Cc1ccnc(NS(=O)(=O)c2ccc(NC(=O)Nc3ccc(S(=O)(=O)Nc4nccc(C)n4)cc3)cc2)n1 | inactive |  |
| OC[C@H]1O[C@@H](OCCc2ccc(O)cc2)[C@H](O)[C@@H](O)[C@@H]1O | inactive |  |
| CN(C)CCCNC(=O)c1ccc(-c2cc(O)c3ncccc3c2)cc1 | inactive |  |
| CC(C)(C)COc1ccc(-n2cc(C(=O)O)cn2)cc1C#N | inactive |  |
| Nc1nc(F)nc2c1ncn2[C@@H]1O[C@H](CO)[C@@H](O)[C@H]1O |  | 1.05 µM (active) |
| Clc1cccc(-c2nnnn2Cc2cccnc2)c1Cl | inactive |  |
| CCC(C)CCCCC(=O)N[C@@H](CCN)C(=O)NC(C(=O)N[C@H](CCN)C(=O)N[C@@H]1CCNC(=O)C([C@@H](C)O)NC(=O)[C@@H](CCN)NC(=O)[C@@H](CCN)NC(=O)[C@@H](CC(C)C)NC(=O)[C@H](Cc2ccccc2)NC(=O)[C@H](CCN)NC1=O)[C@@H](C)O (stereo not given in full) | inactive |  |
| CNC(=O)c1ccc(Nc2cc(Nc3ccccc3S(=O)(=O)C(C)C)c3cc[nH]c3n2)nc1 |  | 16.6 µM (active) |
